# Records with an inconclusive call do not appear. Values without a mark were called inactive. Calls come from the whole dose curve; as a rule, active = well fitted curve in the direction sought with a large enough effect; inconclusive = small, poorly fitted or top-dose-only effect, or another doubt; inactive = no such curve, though single readings can be large or run the other way.
# Test: qHTS Assay for Identifying Gametocytocidal Compounds (AID 743244);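 note: actives lower the fluorescent signal which means gametocytes are killed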
# Settings: P. falciparum 3D7 stage III-V gametocytes, alamarBlue, 72 h; max response: stronger effect = lower value
# Outline: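 P. falciparum 3D7 stage III–V gametocytes (20,000 cells/well) were exposed to compounds for 72 h at 37 °C, 5% CO2. AlamarBlue was then added for 24 h; decreased resorufin fluorescence (Ex 525/Em 598 nm) indicated loss of viability.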
# % is set by controls: 0 for no effect and ±100 for the full control effect.
smiles,measurement,value
COc1ccc2c(c1)CCC1C2CC[C@@]2(C)C1CC[C@@H]2NCCCCCCN1C(=O)C=CC1=O (stereo partly specified),max response,27.3%

# — PubChem BioAssay (NCATS)
